Shown are actives, neighbours in structure and some others; about 21% of the full set was active somewhere.
Pf growth 96h: P. falciparum growth inhibition at 96 hours. P. falciparum luciferase reporter growth, 96 h. Potency, µM (doses to about 28.7 µM), for the others: at the highest dose activity change, negative = inhibition, hits mostly inhibitors. actives 6.9% (n = 320,000); further: potency means the concentration at half of the fitted maximal effect; on the % scale 0 is the no-effect control and ±100 the full control effect
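Infected RBCs, 2% Hct / 0.05% parasitemia final; luciferase-reporter P. falciparum; cpd 96 h, 37 C, 5% CO2; luciferase detection reagent; luminescence.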
Cycloheximide cs: counter-screen hit for Shiga toxin inhibitors, cycloheximide; AID 2314; cell reporter, cycloheximide protein synthesis inhibition counterscreen; max response, %; actives 12% (n = 300,000); in the data active means max response mostly above about 13%, no sharp cut-off; inactive means mostly below about 14%; further: read at 38.3 µM for the half of the compounds with a filed dose; 0% is about no effect
HCV inh: blocks hepatitis C virus. Huh7.5.1 HCVcc-Cre infection, luciferase reporter, 44 h. Potency, µM (doses to about 41.8 µM), inactives show at the top dose activity change, negative = inhibition, most hits filed as inhibitors. actives 3.4% (n = 340,000); further: potency means the concentration at half of the fitted maximal effect; on the % scale 0 is the no-effect control and ±100 the full control effect
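After 44 h co-culture of compound, cells and HCVcc-Cre (~0.5 moi), substrate is added for 15 min at room temperature and luciferase measured over 15 sec. Cells were seeded at 1,000/well and pre-cultured 4 h.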
HCMV antiviral: human cytomegalovirus inhibition; HFF cells, HCMV-luciferase reporter, 72 h; stronger effect = lower value; activity change, negative = inhibition, % at 57.5 µM; actives 4.5% (n = 410,000); AID 1259415; in the data active means activity change below about -60%; inconclusive means no clear call, values can overlap the other calls; inactive means above about -39%; further: on the % scale 0 is the no-effect control and ±100 the full control effect
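Steps: HFFs plated, 16 h 37C; compounds added; HCMV-luciferase added to MOI 1 PFU/cell; 72 h 37C; OneGlo reagent, 5 min room temperature; luminescence read, normalized to controls.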
Shiga inhibitor: Shiga toxin inhibition. Vero cells, Shiga toxin protein synthesis inhibition reporter. inhibition, % at 38.7 µM. actives 9.2% (n = 290,000); in the data active means inhibition mostly above about 28%, no sharp cut-off; inactive means mostly below about 43%; further: 0% is about no effect
Pf growth 48h: inhibits P. falciparum growth in the first generation, 48 h. AID 504832. Potency, µM (series often up to 28.7 µM), for the others: at the highest dose activity change, negative = inhibition, usual class: inhibitors. actives 5.9% (n = 310,000). P. falciparum luciferase growth in erythrocytes, 48 h; further: potency means the concentration at half of the fitted maximal effect; on the % scale 0 is the no-effect control and ±100 the full control effect
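Compounds are pin-transferred into medium, infected erythrocytes (2% hematocrit, 0.1% parasitemia final) are added, and plates sit one parasite generation at 37 C in 5% CO2. Detection reagent is then added and luminescence measured.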
An asterisk follows results filed as active; ? = inconclusive; . = no result shown; [ ] = another dose, or the depositor's remark. Unless noted, the call rests on the fitted dose curve; in most records, active means well fitted inhibition curve with a large enough effect; inconclusive means small, poorly fitted or top-dose-only effect, or another doubt; inactive means no such curve, though single readings can be large or run the other way.

SMILES	Pf growth 96h	Cycloheximide cs	HCV inh	HCMV antiviral	Shiga inhibitor	Pf growth 48h
O=C(Cc1c[nH]c2ccccc12)NC1(C(=O)NC2CCCC2)CCCCC1	-34%	10	17%	90	1	-4%
Cc1c(Cl)c(=O)oc2cc(OP(=O)(OCCCl)OCCCl)ccc12	?	.	.	.	.	13µM*
CCc1ccc(-c2cn(C3CCCCC3)c(=S)[nH]2)cc1	?	18*	?	?	65	-25%
CC(C)CCn1c(=O)c2ccccc2n2c(CN(C)Cc3ccccc3)nnc12	13µM*	-4	?	-30	-14	?
CC(C(=O)NC1C=CS(=O)(=O)C1)N1C(=O)/C(=C/c2cccc(Cl)c2)SC1=S (stereo unspecified)	30%	9	5%	-65*	20	-14%
O=C(c1cc2c(F)cccc2s1)N1CCCC1	8%	20	2%	-16	52	-10%
Cc1cccc(N2C(=O)NC(=O)/C(=C\c3cnc(-c4ccccc4)nc3)C2=O)c1	?	14*	11µM*	-10	43	2%
CC1=N/C(=C/c2ccco2)C(=O)O1	14%	-4	25%	-28	-19	5%
CCCCn1c(=O)nc2n(-c3ccc(Br)cc3)c3ccccc3cc-2c1=O	.	.	.	-6	.	.
COc1cccc(/C=N/NC(=O)c2ccc(=O)[nH]n2)c1O	0%	30*	8%	0	60*	5.9µM*
COc1cc2c(cc1OC)CN(C(=O)CC1CC3CCC1C3)CC2 (stereo unspecified)	2.6µM*	5	-22%	-18	13	?
Oc1ccc[n+](CCCCC[n+]2cccc(O)c2)c1	24%	-3	10%	-13	19	2%
CC(C)CCC[C@@H](C)[C@H]1CC[C@H]2[C@@H]3CC=C4CC(O)CC[C@]4(C)[C@H]3CC[C@]12C (stereo partly specified)	.	4	.	.	11	.
CC(=O)Nc1ccccc1NC(=O)C/C(C)=N/NC(=O)C(=O)N1CCCCC1	?	7	6%	-12	-7	-10%
N#Cc1c(-c2ccccc2)nc(-c2cccnc2)[nH]c1=O	-18%	-5	26%	16	-5	-3%
CCc1ccc(OCc2nnc(-c3ccccc3Br)o2)cc1	-1%	.	1%	-27	.	45%
COc1cccc(-c2cc(C(=O)N3CCN(C(c4ccccc4)c4ccccc4)CC3)no2)c1	1.5µM*	21	-22%	-4	22	8.3µM*
COc1cccc(C2C(C(=O)Nc3ccccc3)=C(C)Nc3nnnn32)c1OC (stereo unspecified)	.	.	.	-100*	.	.
COCCN=C1N[C@@H](c2ccc(Br)cc2)C(C(=O)OC)=C(C)N1Cc1ccccc1	?	-2	3.5µM*	-25	6	?
Cc1cc(NC(=O)c2ccc3c(c2)C(=O)N(c2cccc(C)c2C)C3=O)no1	?	-3	.	16	-10	21%
CCCCCCOC(=O)c1cccnc1	-11%	.	.	.	.	-3%
COc1ccc(N2CCN(CNC(=O)c3ccccc3)CC2)cc1	15%	2	7%	-24	-6	15%
O=c1c2sc3ccccc3c2n(Cc2ccccc2F)c(=O)n1CCc1ccccc1	.	.	.	28	.	.
CC1Sc2ccc(S(=O)(=O)CCC(=O)N3CCN(c4cccc(Cl)c4)CC3)cc2NC1=O (stereo unspecified)	-5%	-1	?	-63*	-5	?
OCc1cn(-c2ccccc2)nc1-c1ccc(Br)cc1	?	32*	2%	46	33*	83%
SMILES	Pf growth 96h	Cycloheximide cs	HCV inh	HCMV antiviral	Shiga inhibitor	Pf growth 48h
CCCc1nc2sc3c(N4CCCCC4)ncnc3c2c2c1CCCC2	.	.	.	-39	.	.
CC1CCN(C(=O)CSc2nc3ccccc3s2)CC1	163%	34*	?	71	45	.
CC1CCC(NC(=O)CN2C(=O)NC3(CCCCCC3)C2=O)CC1 (stereo unspecified)	6%	.	-7%	0	.	7%
CC1CCCN(C(=S)NCCc2ccccc2)C1 (stereo unspecified)	60%	26*	9%	44	54*	39%
COc1ccc(C2/C=C\CN(S(=O)(=O)c3cccc4cccnc34)CC(=O)N2Cc2ccc(F)cc2)cc1 (stereo unspecified)	12µM*	5	?	6	-4	?
O=C(/C=C/c1cccc([N+](=O)[O-])c1)Nc1ccc(NC(=O)c2cccs2)cc1	-11%	1	10%	111	-5	19%

Screening data as filed in PubChem BioAssay.
